Measured values reported in PubChem BioAssay (NCATS).
Values joined by “and” are separate entries in the source; they are usually repeats but may differ in a detail not shown here. Equal values may be shown once. Inconclusive results are not listed. Values without a mark were called inactive. Active and inactive are the calls of the source. Calls follow the shape of the dose curve; as a rule, active = well fitted inhibition curve with a large enough effect; inconclusive = small, poorly fitted or top-dose-only effect; inactive = no such curve, though single readings can be large or run the other way.
Potency is read from the fitted curve at half-maximal effect.

The compounds below were run against Furin (Homo sapiens) (UniProt P09958) (assay: Furin counterscreen qHTS for Zika virus inhibitors (AID 1347149; also: nearly all actives have a fitted effect of over 70% in size;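 as to activity change, negative = inhibition: purified recombinant full-length human furin enzyme at 5 nM; fluorescence gain from furin cutting a BOC-RVRR-AMC peptide substrate over 15 min; top concentration of the series differs between compounds; plate controls were no-inhibitor control for no effect and no-enzyme control for full effect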)). Conditions: furin enzymatic counterscreen, fluorogenic substrate; series mostly up to 57.5 µM; activity change, negative = inhibition: at the top concentration.
Furin (Homo sapiens), sequence (P09958 whole entry, looked up): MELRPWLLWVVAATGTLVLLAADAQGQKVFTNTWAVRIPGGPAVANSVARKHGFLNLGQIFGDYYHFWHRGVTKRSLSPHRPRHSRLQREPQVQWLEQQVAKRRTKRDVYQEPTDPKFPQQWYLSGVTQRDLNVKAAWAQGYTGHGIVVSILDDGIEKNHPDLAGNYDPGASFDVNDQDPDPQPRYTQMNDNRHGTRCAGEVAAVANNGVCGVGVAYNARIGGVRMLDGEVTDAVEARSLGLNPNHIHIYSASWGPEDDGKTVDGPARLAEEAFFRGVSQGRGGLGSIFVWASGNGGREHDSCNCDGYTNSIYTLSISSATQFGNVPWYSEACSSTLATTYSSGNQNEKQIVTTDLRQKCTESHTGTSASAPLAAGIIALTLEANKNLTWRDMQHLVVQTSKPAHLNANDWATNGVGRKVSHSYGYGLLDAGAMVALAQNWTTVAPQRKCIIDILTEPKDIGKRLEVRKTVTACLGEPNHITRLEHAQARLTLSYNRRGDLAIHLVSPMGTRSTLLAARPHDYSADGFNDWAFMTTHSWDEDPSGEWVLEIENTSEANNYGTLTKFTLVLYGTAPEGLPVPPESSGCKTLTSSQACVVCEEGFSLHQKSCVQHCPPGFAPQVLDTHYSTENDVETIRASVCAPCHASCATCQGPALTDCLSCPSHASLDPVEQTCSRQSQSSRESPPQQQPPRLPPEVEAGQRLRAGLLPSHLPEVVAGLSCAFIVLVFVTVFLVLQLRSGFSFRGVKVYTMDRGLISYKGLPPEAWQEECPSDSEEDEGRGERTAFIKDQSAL
Summary of the method: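 Counterscreen measures cleavage of 2 microM BOC-RVRR-AMC, below its ~15 microM Km, by 5 nM full-length human furin at pH 7.0 after a 15-min compound preincubation. Inhibition derives from the 15-min fluorescence increase at 37C.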
With `NC(=O)c1cccc2[nH]c(-c3ccc([C@H]4CCCN4)cc3F)nc12` the Potency was 21.5 µM (active). For `Cc1ccn(-c2ccc(-c3ncco3)cc2)c(=O)c1-c1ccc2nc(N)ncc2c1`, the Potency was 21.5 µM (active). With `CC=CCC(C)C(O)C1C(=O)NC(CC)C(=O)N(C)CC(=O)N(C)C(CC(C)C)C(=O)NC(C(C)C)C(=O)N(C)C(CC(C)C)C(=O)NC(C)C(=O)NC(C)C(=O)N(C)C(CC(C)C)C(=O)N(C)C(CC(C)C)C(=O)N(C)C(C(C)C)C(=O)N1C` (stereo not given) the Potency was 0.0152 µM (active). For `CS(=O)c1ccc(-c2nc(-c3ccc(F)cc3)c(-c3ccncc3)[nH]2)cc1` (stereo not given), the Potency was 24.1 µM (active) and 21.5 µM (active). For `O=C(O)c1c(Cl)c(Cl)c(Cl)c(Cl)c1-c1c2cc(I)c(=O)c(I)c-2oc2c(I)c(O)c(I)cc12`, the “activity change, negative = inhibition” value was 3.93% [at 114 µM]. In the case of `O=c1c(O)c(-c2ccc(O)cc2)oc2cc(O)cc(O)c12`, the “activity change, negative = inhibition” value is reported as 7.29%. `C[C@H](NC(=O)C(=O)Nc1ccccc1C(C)(C)C)C(=O)N[C@@H](CC(=O)O)C(=O)COc1c(F)c(F)cc(F)c1F` was tested, and the “activity change, negative = inhibition” value was -1.65%. In the case of `COc1ccc2cc(-c3nc(-c4ccc(S(C)=O)cc4)[nH]c3-c3ccncc3)ccc2c1` (stereo not given), the Potency is reported as 3.83 µM (active). `NC(=O)c1ccc2nc(-c3ccc(Oc4ccc(Cl)cc4)cc3)[nH]c2c1` was tested, and the Potency was 34 µM (active). In the case of `CC1CCC(C(=O)N(c2cc(C#CC(C)(C)C)sc2C(=O)O)C2CCC(O)CC2)CC1` (stereo not given), the “activity change, negative = inhibition” value is reported as 0.33%.
